Screening data from PubChem BioAssay.
The list is not random: actives were taken first. Their share in the collection is about 11%.
HEK293 tox – HEK 293 cell cytotoxicity; HEK 293 viability, ATP luminescence (CellTiter-Glo), 48-72 h; Potency, µM (top dose mostly 115 µM), inactives show top-dose activity change, negative = cytotoxicity, usual class: inhibitors; 94,000 compounds, 6.6% hits; AID 1345083; also: nearly all actives have a fitted effect of over 60% in size
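Viability of HEK 293 cells, plated at 250 cells/well, was judged by cellular ATP after compound treatment for 48 or 72 hr. Luminescence was imaged 10 min after CellTiter-Glo addition at room temperature.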
Luciferase inh – inhibitors of firefly (Photinus pyralis) luciferase | 76,000 compounds, 2.5% hits | Potency, µM (series often up to 115 µM), hits mostly inhibitors | purified P. pyralis luciferase, luminescence, biochemical | P08659 | AID 1347043; also: nearly all actives have a fitted effect of over 65% in size
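Purified 10nM P. pyralis luciferase with 10uM D-luciferin and 10uM ATP in 50mM Tris acetate pH 7.5, 10mM Mg acetate, 0.01% Tween-20, 0.05% BSA. qHTS titration; luminescence read by CCD imager.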
3T3 cytotox – kills NIH 3T3 cells. NIH 3T3 viability, CellTiter-Glo ATP luminescence, 48-72 h. Potency, µM (top dose mostly 96.7 µM), for the others: at the top dose activity change, negative = cytotoxicity, most hits filed as inhibitors. 94,000 compounds, 4.3% hits. AID 1345082; also: nearly all actives have a fitted effect of over 55% in size
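ATP-dependent luminescence (CellTiter-Glo) served as the viability signal for NIH 3T3 cells treated with compound for 48 or 72 hr at 37 °C.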
hNpr1 antagonist – antagonists of human natriuretic peptide receptor Npr1; P16066; HEK293 hNpr1 GloSensor cGMP, ANP-stimulated luminescence; Potency, µM (titrated, usually from 46.3 µM), without a hit: top-dose activity change, negative = inhibition, hits mostly inhibitors; 76,000 compounds, 1.6% hits; calls by dose curve; also: nearly all actives have a fitted effect of over 60% in size
Target sequence (P16066 whole entry, looked up): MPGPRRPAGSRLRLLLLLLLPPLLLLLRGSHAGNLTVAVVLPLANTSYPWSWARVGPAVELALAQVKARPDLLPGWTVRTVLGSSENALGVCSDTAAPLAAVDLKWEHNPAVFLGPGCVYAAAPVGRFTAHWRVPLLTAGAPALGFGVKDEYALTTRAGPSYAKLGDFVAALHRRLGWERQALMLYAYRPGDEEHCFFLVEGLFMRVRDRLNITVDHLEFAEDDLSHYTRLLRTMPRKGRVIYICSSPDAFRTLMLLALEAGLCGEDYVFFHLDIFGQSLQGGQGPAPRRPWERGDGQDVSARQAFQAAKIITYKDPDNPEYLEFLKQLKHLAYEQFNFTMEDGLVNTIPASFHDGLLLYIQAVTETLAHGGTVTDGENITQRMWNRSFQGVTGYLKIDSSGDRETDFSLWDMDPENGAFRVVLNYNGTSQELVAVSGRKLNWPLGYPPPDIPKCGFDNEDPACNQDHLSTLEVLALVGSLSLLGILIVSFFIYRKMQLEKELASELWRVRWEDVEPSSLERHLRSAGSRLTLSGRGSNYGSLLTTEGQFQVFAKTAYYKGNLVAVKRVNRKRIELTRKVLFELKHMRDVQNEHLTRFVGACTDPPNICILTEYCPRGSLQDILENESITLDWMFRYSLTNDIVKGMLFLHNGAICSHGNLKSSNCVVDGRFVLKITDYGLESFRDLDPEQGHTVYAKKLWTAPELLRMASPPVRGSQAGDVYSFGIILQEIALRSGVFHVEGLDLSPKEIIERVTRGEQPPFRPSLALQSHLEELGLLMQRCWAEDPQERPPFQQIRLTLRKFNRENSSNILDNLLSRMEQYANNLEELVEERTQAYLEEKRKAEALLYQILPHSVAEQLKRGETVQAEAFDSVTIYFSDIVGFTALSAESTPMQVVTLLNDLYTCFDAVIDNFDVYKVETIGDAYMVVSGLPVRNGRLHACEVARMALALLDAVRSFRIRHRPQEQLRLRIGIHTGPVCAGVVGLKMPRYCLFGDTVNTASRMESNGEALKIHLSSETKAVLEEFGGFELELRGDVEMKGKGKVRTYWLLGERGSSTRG
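Compound pre-incubated 30 min at room temperature on GloSensor-loaded HEK293 cells stably carrying hNpr1 and the pGS-40F cGMP biosensor. Stimulation uses hNppA at 0.1 nM final; luminescence is taken at baseline and 20 min post-agonist.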
* = called active by the depositor; i = inactive; ? = inconclusive; . = no result shown; [ ] = another dose, or the depositor's remark. Unless noted, calls follow the shape of the dose curve; as a rule, active = well fitted curve in the direction sought with a large enough effect; inconclusive = small, poorly fitted or top-dose-only effect, or another doubt; inactive = no such curve, though single readings can be large; an effect the other way counts as inactive or inconclusive. % is scaled to controls: 0 for no effect and ±100 for the full control effect; potency is read from the fitted curve at half-maximal effect.

SMILES	HEK293 tox	Luciferase inh	3T3 cytotox	hNpr1 antagonist
Cc1ccccc1-c1cccc(CN2CCOC(CCN)C2)c1 (stereo not given)	?	i	20µM*	-7.0%
COc1ccc(Nc2ccnc(N3CCN(C(=O)c4ccc(OC)cc4)CC3)n2)cc1	25.1µM*	.	25.1µM*	.
COC(=O)CCNC(=O)C1c2ccccc2C(=O)N(Cc2ccccc2)C12CCCC2 (stereo not given)	-8.7%	i	4.6%	0.7%
COc1ccc(-c2ccnc3nc(-c4cccs4)nn23)cc1OC	?	i	7.08µM*	-2.0%
CNC(=O)c1cc(C2CC2)nc2c1c(C1CCCN1[S+](=O)([O-])C(C)C)nn2C (stereo not given)	2.9%	.	-27.6%	.
O=C(NC1CCN(c2cc(-c3ccc(F)cc3)[nH]n2)C1)c1c[nH]c2ccccc12 (stereo not given)	39.8µM*	i	31.6µM*	-23.1%
CC(C)NC(=O)c1nc2cccnc2n(-c2ccc(N(C)C)cc2)c1=O	i	.	-8.1%	.
CC1Oc2ccc(NS(=O)(=O)c3cccc(Cl)c3)cc2CN(Cc2ccccc2Cl)C1=O (stereo not given)	?	i	22.4µM*	-24.3%
COC1C(=O)N(c2cccc(F)c2)C12CCN(C(=O)Nc1ccccc1)CC2 (stereo not given)	-26.6%	i	?	0.6%
CC(C)N1CCC2(CC1)CN(C(=O)c1cccnc1)Cc1ccccc1O2	3.4%	.	-21.2%	.
O=C(C1CCCN1[S+](=O)([O-])c1cccc(C(F)(F)F)c1)N1CCC(c2ccccc2)CC1 (stereo not given)	25.1µM*	.	35.5µM*	.
COc1ccc(-c2cc(N3CCCN(C(=O)C(C)c4ccccc4)CC3)n[nH]2)cc1 (stereo not given)	79.4µM*	i	?	-2.1%
C=CCn1cc2c3c(cccc31)[C@H](CC(C)C)N[C@H](C(=O)NCc1ccccc1OC)C2	39.8µM*	i	25.1µM*	-5.4%[70.6 µM]
O=C(NC1CCN(c2cc(-c3ccc(F)cc3)[nH]n2)CC1)c1c[nH]c2ccccc12	?	i	31.6µM*	0.0%
Cc1nc(-c2ccccc2)n(Cc2ccc(F)cc2Cl)c(=O)c1CCO	28.2µM*	i	44.7µM*	-21.3%
COc1cccc(CNC(=O)c2ccc3oc(-c4ccncc4)nc3c2)c1	-25.6%	.	-21.1%	.
CCOC(=O)C[C@@H]1C[C@@H](C(C)C)[C@H](CNS(=O)(=O)c2ccccc2)C=C1C	63.1µM*	i	?	?
COc1cc(C(=O)N2c3ccccc3CC2c2nc(C(C)C)no2)cc(OC)c1OC (stereo not given)	-29.4%	.	-20.8%	.
CC(=O)N1CCN(C(=O)C2CCc3nnc(CN[S+](=O)([O-])c4ccccc4Cl)n32)CC1 (stereo not given)	-2.6%	.	-10.2%	.
O=C(C1CCCN1[S+](=O)([O-])c1cccs1)N1CCC(c2nc3ccncc3[nH]2)C1 (stereo not given)	i	.	-3.6%	.
CCn1cc(-c2ccc(Cl)cc2)cc1C(=O)NCCCN1CCOCC1	?	i	?	-0.7%
CCCNC(=O)CCc1ccc2c(c1)CN(C(=O)NCC)CCO2	1.1%	i	-11.6%	2.3%
COc1ccccc1-c1ncc2c(n1)OCCN(Cc1ccc(F)cc1F)C2=O	-35.1%[172 µM]	i	?	-3.2%[70.6 µM]
O=C(c1ccc(Cl)cc1)N1CCN(C(=O)c2nnn3c2COC(c2ccccc2)C3)CC1 (stereo not given)	?	i	-24.7%	-10.8%
O=C(c1ccccc1)N1CCC2(CC1)N=C(c1cccc(Br)c1)NO2	?	i	?	-10.7%
SMILES	HEK293 tox	Luciferase inh	3T3 cytotox	hNpr1 antagonist
COC(=O)CNC(=O)c1cc(-c2cccc(F)c2)nc2c1cnn2C	-13.4%[172 µM]	.	?	.
O=C(CCc1nc(-c2ccccc2)no1)NC1CCCN(CCCc2ccccc2)C1 (stereo not given)	44.7µM*	i	?	-9.3%
O=C(O)Cn1ccc2cc(OCc3cccc(-c4ccc(F)cc4F)c3)cnc21	?	20µM*	-3.0%[138 µM]	4.5%[70.6 µM]
O=C(N[C@H]1CCN2C(=O)c3cc(-c4cccs4)ccc3NC(=O)[C@H]12)c1cccc(F)c1	-22.0%	i	?	-10.5%
CCCS(=O)(=O)N[C@H]1C[C@@H](c2nc(-c3ccc(OC)cc3)no2)N(C)C1	?	?	-6.9%[174 µM]	-22.8%[70.6 µM]
COCCN1C(=O)c2ccccc2C(C(=O)Nc2nc3ccccc3s2)C12CCCCC2 (stereo not given)	?	?	44.7µM*	-16.4%
Cc1cccc(C(=O)N2CCC(Cc3nc(C(C)C)no3)CC2)c1	?	i	?	-23.2%
CC(=O)c1cccc(NC(=O)Cn2c(N3CCc4ccccc4C3)nc(C)cc2=O)c1	44.7µM*	i	?	-22.0%
COCCCn1c(C)cnc1C1CCN(C(=O)Nc2ccc3c(c2)OCCO3)C1 (stereo not given)	-6.6%	44.7µM*	i	1.7%
O=C(C1CCCC1)N1CCN(c2nnc3c(Cl)cccn23)CC1	-19.8%	i	-19.5%	4.7%
COc1ccc(C(=O)N2C[C@@H]3C[C@H](C2)c2ccc(NC(=O)Nc4cccc(C#N)c4)c(=O)n2C3)cc1	?	25.1µM*	?	-2.4%
CN1CCOc2c(C(=O)NCCc3cnc[nH]3)cc(-c3ccccc3F)cc21	89.1µM*	i	?	2.4%[70.6 µM]
Cc1ccc([S+](=O)([O-])N2CCN(c3nccc(Nc4ccccc4F)n3)CC2)cc1	31.6µM*	.	?	.
CC(C)CCN1CCC2(C1)C(=NC1CCCCC1)NC(=O)N2c1cccnc1 (stereo not given)	i	.	?	.
CCCNC(=O)NC[C@@H]1C=C(C)[C@H](Cc2nc3ccccc3[nH]2)C[C@H]1C(C)C	100µM*	i	35.5µM*	?
O=C1NC(=NC2CCCC2)C2(CCN(CC3CC3)C2)N1c1cccnc1 (stereo not given)	0.9%	.	?	.
Oc1cccc(-c2cc(-c3ccncc3)c3cncn3c2)c1	?	i	?	-18.3%[70.6 µM]
COc1ccc(-c2cc3c(=O)n(CCNC(=O)c4ccc(OC)c(OC)c4)ccn3n2)cc1	?	?	-9.5%	-23.2%
Cn1ncc2c(C(=O)NCCc3ccccn3)cc(-c3cccc(C(F)(F)F)c3)nc21	31.6µM*	.	?	.
CC(C)C(=O)N1CCCCCNC(=O)[C@H]2C[C@H](C(=O)N3CCc4ccccc4C3)C[C@H]21	-35.3%	i	-11.6%	-6.4%
COc1cccc(C(=O)N2CC(Oc3ccccc3-c3nc(C4CC4)no3)C2)c1	?	i	?	?
CC1=C[C@@H](CN2CCC(O)CC2)[C@H](C(C)C)C[C@H]1Cc1nnc(-c2ccc(N(C)C)cc2)o1	?	i	39.8µM*	5.5%
Cc1ocnc1C(=O)N(C)CC1CCCN(CCc2ccc(Cl)cc2)C1 (stereo not given)	?	i	-25.9%	1.7%
COc1ccccc1-c1cc(Nc2ccc(N3CCOCC3)cc2)c2onc(C)c2n1	63.1µM*	i	?	2.4%[70.6 µM]
COc1ncccc1-c1cc2[nH]ccc2c(C(=O)NCc2c(C)cc(C)[nH]c2=O)n1	?	i	50.1µM*	-0.4%[70.6 µM]
O=C(Nc1ccccc1Cl)C1CCCN(Cc2cccc(-c3ccc(F)cc3F)c2)C1 (stereo not given)	31.6µM*	.	35.5µM*	.
